{"source": "the supplement of paper PMC6555819"}
{"tested_on": "VDR:RXRa (NR concentration 270 nM, RXRa partner concentration 90 nM)", "test": "PBM binding z-score (relative to random genomic background probes); higher = stronger binding; sequences stand for … in GC…GCGATTGACAGCGTAGAATGAAGG", "protocol": "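Protein-binding microarray (Agilent 4x180K custom design, double-stranded 60-nt probes: 5' GC cap, 34-nt variable region, 24-nt constant primer region; full probe sequence given). Purified or IVT nuclear receptor:RXRα heterodimers (3:1 NR:RXRα, mostly 270:90 nM) or homodimers were incubated for 1 h in PBS with 2% milk and no ligand, then detected with Alexa488 antibodies. Fluorescence from o1-orientation probes (~5 replicates averaged) was converted to z-scores against 500 random hg19 background probes. Variable regions are seed direct-repeat (DR0–DR5) sites, all their single-nucleotide variants and half-site ablations.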"}
{"sequence": "GGCACGAGGGCAAGTTGATAGCAGAGTTTGATGG", "PBM binding z-score": 0.599}
{"sequence": "GCAGACAGGTGAACCGCAGGTAACTCAGGGTGGC", "PBM binding z-score": 0.332}
{"sequence": "GCTTACGGGCCAAAGGTTATAGCATGAATAGAAT", "PBM binding z-score": 0.816}
{"sequence": "ACAGACTGGTGAGTGAAGGTAACTCAGCTGGACG", "PBM binding z-score": -0.365}
{"sequence": "AGAATGAGGTTAAGATCAGGGGAACAGAATACAT", "PBM binding z-score": 1.33}
{"sequence": "ATCGACAGGTCGTGAGGTGAGTATACAGAAAGGC", "PBM binding z-score": 1.12}
{"sequence": "CAAACTAGGTCAAGAGGTCAAAGACCGCTTCCCG", "PBM binding z-score": 5.93}
{"sequence": "CTTACTGGGCCAAGGTCATTGATCAGTCAAAGCA", "PBM binding z-score": 3.44}
{"sequence": "CCTCGGAGGACAGCAGGAGGTCAGAGCTGCCAGA", "PBM binding z-score": 1.09}
{"sequence": "CAAACTAGGTCACAGAGATCAAAGTCCGTGCGTA", "PBM binding z-score": 4.39}
{"sequence": "AATACAGGGTCACTAGGCCAGAGCAGGTACGAAT", "PBM binding z-score": 4.03}
{"sequence": "AGAATAAGGTTACCAAAGATCAGGGAAACGCTTG", "PBM binding z-score": 0.872}
{"sequence": "AGAATGAGGTTATACGTAGATCAGAGAAGAAAGT", "PBM binding z-score": 1.29}
{"sequence": "AATACAGGTTCATCGTAGGCCAGAGTACGCACAG", "PBM binding z-score": 4.6}
{"sequence": "TAGCCTGGGTCAGATCGGGCCAGTATACGCTATA", "PBM binding z-score": 0.452}
{"sequence": "TCTTGTAGATCAGCAGGTTAAGAATGCTGGCCAA", "PBM binding z-score": 0.397}
{"sequence": "GGAACGAGGGCAAAGTTGGTAGCATCTGTCGACG", "PBM binding z-score": 1.14}
{"sequence": "TCTATTAGGTGATTAGGGCAACCGAAACAGCGGA", "PBM binding z-score": 0.268}
{"sequence": "TGAATGAGGTTAAAGATCAGGGAACGTGGCGTCG", "PBM binding z-score": 1.99}
{"sequence": "CCTCGGAGGAAAACAGGAGGTCAGAGCTGCCAGA", "PBM binding z-score": 1.28}
{"sequence": "ATTTCTAGGTAAAGATAGTTCAGTGAATGCAAAT", "PBM binding z-score": 1.18}
{"sequence": "TAGCCTAGGTCATTCAGGGGCCAGTACAGAAAGC", "PBM binding z-score": 3.33}
{"sequence": "AGGACGAGGGCAATGAGTTGATAGCACGGGTGGC", "PBM binding z-score": 5.11}
{"sequence": "CTCGAAAGGTCGTGCTAAGGTGAGTATACCAAAC", "PBM binding z-score": 3.87}
{"sequence": "CCTACTGGGCCATGGTCATTGATCAGTCAAAGCA", "PBM binding z-score": -0.434}
{"sequence": "CCTCGGAGGACAACAGGAGGTCAGAGGTGCCAGA", "PBM binding z-score": 2.28}
{"sequence": "CGTCAAAGTTCAGGGTAACGTAACAGAAAGCAGC", "PBM binding z-score": 2.8}
{"sequence": "CGAACTAGGTCATTGACAGGACAGTAAATAGTAA", "PBM binding z-score": 2.34}
{"sequence": "CCAGACAGGTGAAACGTAACTCAGTCTGGTACGC", "PBM binding z-score": -0.217}
{"sequence": "GATCGGAGGACAAGGTCAGAGCTTTGTCCGTAGA", "PBM binding z-score": 1.44}
{"sequence": "ATCTCTAGGTAACAACTTCAGTGAAAGAGAGGAC", "PBM binding z-score": 0.366}
{"sequence": "CCGAGTAGGTTATGGGGCAATCAGGCAACGGTGA", "PBM binding z-score": 0.00491}
{"sequence": "CGTCCAAGGTCAAAGGTCAGTCAAGAGATGACGG", "PBM binding z-score": 6.84}
{"sequence": "TCTACTAGTTGATTAGGGCAACCGAAACAGCGGA", "PBM binding z-score": 0.208}
{"sequence": "CCTACTGGGCCACAGGTCATTGATTCCAATGCTC", "PBM binding z-score": 1.99}
{"sequence": "GCCGCTAGGTCAACTGATGGTCAGCTAAAGCTCG", "PBM binding z-score": 1.45}
{"sequence": "CAAACTAGGTCAAGAGGACAAAGTCCGCTTCCCG", "PBM binding z-score": 1.98}
{"sequence": "CAAACTAGGTCAAAAGTCAAAGTCGAGCCAACCA", "PBM binding z-score": 2.46}
{"sequence": "TGGAGTAGGTTACCAATGGGGCATTCAGCTTTCT", "PBM binding z-score": 0.293}
{"sequence": "ACTTACGTGTCAACGAGGTTATAGCACGCGTATA", "PBM binding z-score": 5.46}
